Assay results: article PMC4336329 (PLoS ONE, 2015)
Hit rate of the full screen: of about 310,000 compounds, about 14,000 (4.5%) showed an effect of 50% or more. Effects have a minus sign here. The sample as a whole holds a higher share of strong results than the screen did.

What follows are compounds tested against human ether-à-go-go-related gene (hERG) potassium channel (human, UniProt Q12809) (assay: primary screen, population patch clamp on CHO cells stably expressing hERG; higher = less effect of the substance).
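Note: peak tail current of the secondary pulse compared with the same well before compound.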

Sequence of human ether-à-go-go-related gene (hERG) potassium channel (Q12809 whole entry, looked up): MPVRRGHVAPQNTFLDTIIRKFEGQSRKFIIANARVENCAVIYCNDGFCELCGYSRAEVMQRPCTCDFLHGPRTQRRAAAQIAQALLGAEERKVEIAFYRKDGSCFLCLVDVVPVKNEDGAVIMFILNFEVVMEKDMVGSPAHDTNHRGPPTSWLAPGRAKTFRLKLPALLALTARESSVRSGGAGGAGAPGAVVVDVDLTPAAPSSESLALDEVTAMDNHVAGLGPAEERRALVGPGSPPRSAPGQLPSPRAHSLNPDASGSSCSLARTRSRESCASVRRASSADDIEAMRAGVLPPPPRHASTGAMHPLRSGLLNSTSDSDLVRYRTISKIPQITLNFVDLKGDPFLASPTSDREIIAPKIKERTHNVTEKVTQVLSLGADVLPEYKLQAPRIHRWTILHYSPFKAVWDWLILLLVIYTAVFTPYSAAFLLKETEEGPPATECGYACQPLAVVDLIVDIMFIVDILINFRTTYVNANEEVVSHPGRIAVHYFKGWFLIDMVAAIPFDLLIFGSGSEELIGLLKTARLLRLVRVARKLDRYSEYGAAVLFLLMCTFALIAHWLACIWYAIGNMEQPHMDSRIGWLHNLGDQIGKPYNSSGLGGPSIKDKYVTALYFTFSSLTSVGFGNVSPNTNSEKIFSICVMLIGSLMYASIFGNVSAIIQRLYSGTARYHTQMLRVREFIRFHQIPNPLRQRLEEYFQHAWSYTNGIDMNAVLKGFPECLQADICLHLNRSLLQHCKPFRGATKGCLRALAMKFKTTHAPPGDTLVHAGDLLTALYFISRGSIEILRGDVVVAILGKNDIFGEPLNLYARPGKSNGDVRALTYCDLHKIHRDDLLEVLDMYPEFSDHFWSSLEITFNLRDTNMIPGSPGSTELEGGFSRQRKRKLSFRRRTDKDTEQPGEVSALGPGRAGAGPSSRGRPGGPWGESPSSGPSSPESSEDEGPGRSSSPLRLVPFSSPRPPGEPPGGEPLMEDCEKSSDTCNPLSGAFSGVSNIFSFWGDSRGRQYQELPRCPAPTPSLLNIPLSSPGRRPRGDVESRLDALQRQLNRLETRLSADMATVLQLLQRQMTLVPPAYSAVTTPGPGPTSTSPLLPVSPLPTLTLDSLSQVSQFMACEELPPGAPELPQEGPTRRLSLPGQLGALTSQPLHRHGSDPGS

Row | SMILES | hERG current change (%, negative = inhibition) at 10uM [%]
1 | O=C(Nc1cccc([N+](=O)[O-])c1)Nc1ccc2c(c1)OCCO2 | -1.17
2 | O=C(CCC1CCCN(Cc2ccc3c(c2)OCCO3)C1)NCc1ccccc1F (stereo not shown) | -24.2
3 | CCOc1ccc(C(C(=O)Nc2ccc(F)cc2)N(C(=O)Cn2nnc3ccccc32)C2CC2)cc1 (stereo not shown) | -50.3
4 | C/C(=N\NC(=O)c1ccc([N+](=O)[O-])cc1)c1cccc([N+](=O)[O-])c1 | 5.82
5 | CC(C)C(CC(=O)N1CCCCC1)C1CCOC(C)(C)C1 (stereo not shown) | -2.24
6 | CN(c1ccc(C(=O)N2CCOCC2)cc1[N+](=O)[O-])C1CCCCC1 | -23.1
7 | CC[N+](C)(CC)CC(O)COCC1COc2ccccc2O1.[I-] (stereo not shown) | 1.73
8 | Cc1ccc(S(=O)(=O)N/N=c2\oc3ccccc3cc2C(=O)Nc2cccc(C)c2)cc1 | -68.1
9 | COc1ccc2oc(=O)c(C(=O)Nc3ccccc3O)cc2c1 | 8.79
10 | C=CCn1c(O)c(N=O)c2cc(C)ccc21 | -8.69
11 | Cc1cc(=O)n2nc(N3CCCC(C(=O)N4CCN(C)CC4)C3)sc2n1 (stereo not shown) | -7.39
12 | C[C@]12CC[C@@H]3c4ccc(OS(=O)(=O)[O-])cc4CC[C@H]3[C@@H]1CCC2=O.[Na+] | 16.9
13 | COc1cccc(C(=O)NCC2(c3ccccc3)CCCC2)c1OC | 3.79
14 | O=C(c1cccc([N+](=O)[O-])c1)c1ccc2c(c1)OCCOCCOCCO2 | -52.8
15 | O=C(COc1ccc(Cl)cc1)N1CCCC1 | -7.47
16 | COc1cccc(NC(=O)CN2CCN(S(=O)(=O)c3ccc(F)cc3)CC2)c1 | -23.1
17 | CC1CCN(C(=O)COC(=O)c2cc3ccccc3cc2O)CC1 | 3.92
18 | CCN(CC)C(=O)CC(c1ccc(F)cc1)c1ccc(OC)cc1 (stereo not shown) | -25.1
19 | O=C(/C=C/c1ccc(Cl)cc1)Nc1ccccc1N1CCOCC1 | 2.84
20 | CCn1c(SCC(=O)Nc2cccc(NC(=O)c3ccco3)c2)nnc1-c1cccs1 | -79.8
21 | Cc1cccc(C(=O)NN2C(=O)C3C(c4ccccc4)C=CC(c4ccccc4)C3C2=O)c1 (stereo not shown) | 3.83
22 | CN(CC(=O)Nc1ccc(F)c(F)c1F)C(=O)c1ccc(=O)[nH]c1 | 0.382

Row | SMILES | hERG current change (%, negative = inhibition) at 10uM [%]
23 | COc1ccc(-n2c(N)c(C(=O)NCc3ccco3)c3nc4ccccc4nc32)c(OC)c1 | 0.913
24 | O=C(Nc1ccc(Cl)cc1)N1CCN(c2ccc3nnc(-c4ccc(F)cc4)n3n2)CC1 | -28.3
25 | CC1(C)CC(=O)C=C(NCCN2CCN(C(=O)Nc3ccc(Cl)c(Cl)c3)CC2)C1 | -24
26 | CCN(CC(=O)Nc1c(F)cccc1F)C(=O)c1n[nH]c2ccccc12 | 10.4
27 | O=C(/C=C\c1ccc2c(c1)OCO2)CC1(O)C(=O)Nc2ccccc21 (stereo not shown) | -0.111
28 | Cc1ccc(-c2c(C)n([O-])c3c([n+]2=O)CCCCC3)o1 | -1.3
29 | O=C(CSc1nnnn1-c1ccc2c(c1)OCCO2)N1CCN(C(=O)c2ccco2)CC1 | -16.6
30 | O=C(c1ccc(F)cc1)N1CCCCC(Sc2nnc3ccccn23)C1=O (stereo not shown) | -59.9
31 | O=C(NCCCl)NNc1c(Cl)cc(Cl)cc1Cl | 10.3
32 | CSc1ccccc1C(=O)C1CCCN(Cc2c(C)n(C)n(-c3ccccc3)c2=O)C1 (stereo not shown) | -16.2
33 | CCn1c(C2CC(=O)N(c3ccc(C)c(C)c3)C2)nc2ccccc21 (stereo not shown) | -11.5
34 | O=C(CSc1ccccc1C(=O)O)NC1CCCCCCC1 | 17.6
35 | CS(=O)(=O)Nc1ccc(C2=NN(C(=O)c3cccc(F)c3)C(c3cccs3)C2)cc1 (stereo not shown) | -53.8
36 | COCCCn1c(=NC(=O)c2ccccc2)c(C#N)cc2c(=O)n3cccc(C)c3nc21 | -71.5
37 | CN(Cc1ccccc1)S(=O)(=O)c1ccc(Cl)c(C(=O)NCCc2ccccn2)c1 | -61.8
38 | CC1CCN(C(=O)C2CCCN(c3ncnc4c3nc3n4CCCCC3)C2)CC1 (stereo not shown) | -41.5
39 | CCOC(=O)c1ccc(S(=O)(=O)N2CCN(CCC#N)CC2)cc1 | -14.7
40 | CCOc1ncccc1C(=O)NCCCSc1ccccc1 | -35.9
41 | O=C1C2CCCCN2C(=O)N1CCCCN1CCN(c2cccc(Cl)c2)CC1 (stereo not shown) | -60.6
42 | CC(NC(=O)C(=O)NCc1cccs1)c1ccccc1 (stereo not shown) | 16.9
43 | CC(=O)c1ccc(OCCNS(=O)(=O)c2ccc(-n3cnnn3)cc2)cc1 | -55.3
44 | CC(=O)c1ccc(OC(=O)C2CSC3(C)CCC(=O)N23)cc1 (stereo not shown) | 12.4

Row | SMILES | hERG current change (%, negative = inhibition) at 10uM [%]
45 | N#CC[C@H](Cc1ccccc1)N1CCN(Cc2ccccc2)CCC1=O | -24
46 | CC1CCN(C(=O)CNC(=O)Cc2ccccc2)CC1 | 9.53
47 | O=c1[nH]c2cc3c(cc2cc1CN(Cc1cccnc1)Cc1nnnn1Cc1ccco1)OCCO3 | -4.69
48 | CN1CCc2c(sc3c2C(=O)NC(/C=C\c2ccccc2)N3)C1 (stereo not shown) | -58.6
49 | Cc1cc(C)cc(N2CCCn3c2nc2c3c(=O)[nH]c(=O)n2C)c1 | 13.6
50 | O=C1N(C2CCCC2)C[C@@H]2C[C@@H](c3cccn3-c3ccccn3)N3CCC[C@@]123 | -62.6
51 | CC(C)C(NC(=O)OCc1ccccc1)C(=O)OCC(=O)N1C(C)CCCC1C (stereo not shown) | 4.95
52 | Cl.O=C(COc1ccc(Br)cc1CNC1CCCC1)Nc1ccccc1 | -73.1
53 | COc1ccc(CCNC(=O)Cc2cc(=O)[nH]c(=O)[nH]2)cc1OC | -9.44
54 | COc1ccc(OC)c(Nc2nc(NCCO)c3ccccc3n2)c1.Cl | -44.4
55 | CC1C/C(=N\NC(=S)NC(C)C)CC(C)(C)C1 (stereo not shown) | 9.06
56 | Clc1ccc(N2CCN(c3ncnc4c3oc3ccccc34)CC2)cc1 | 4.58
57 | COc1ccccc1-n1c(SCC(=O)NC2CCS(=O)(=O)C2)nc2ccccc2c1=O (stereo not shown) | -3.39
58 | COc1ccc(C(=O)Nc2ncc(C)s2)cc1S(=O)(=O)N1CCCC1 | 17.5
59 | O=C(O)c1ccccc1-n1c2ccccc2c2ccccc21 | 19
60 | Cc1ccc2sc(N3CCN(C(=O)c4ccc([N+](=O)[O-])o4)CC3)nc2c1C | 3.89
61 | Cc1ccc(C)c(OCc2cc(C(=O)N3CCN(C(=O)c4ccco4)CC3)no2)c1 | -10.7
62 | CNC(=S)SCCOc1ccccc1 | -4.52
63 | CCc1cc2cc(C)ccc2nc1SCC(=O)N1CCN(C(=O)c2ccco2)CC1 | -53.4
64 | COc1ccc(-c2c(C)n([O-])c(C)c(-c3ccccc3)[n+]2=O)cc1OC | 7.35
65 | COC(=O)CSC1=C(C#N)C(c2ccc(Cl)cc2)C(C(=O)OC)C(=O)N1 (stereo not shown) | 0.571
66 | O=C(Nc1cnc2ccccn2c1=O)c1ccc(Cl)cc1 | -23

Row | SMILES | hERG current change (%, negative = inhibition) at 10uM [%]
67 | CCCCn1c(NS(=O)(=O)c2ccccc2)c(C(=O)OCC)c2nc3ccccc3nc21 | -23.9
68 | CC(C)(C)OC(=O)N1CCC(c2c(C(=O)N3CCN(C4CCCCC4)CC3)cnn2-c2ccc(F)cc2)CC1 | -55.5
69 | Cc1ccc(N2CC(C(=O)OCC(=O)C(C)(C)C)CC2=O)cc1 (stereo not shown) | -4.69
70 | CCOC(=O)c1cn2nc(Oc3ccc(OC)cc3)ccc2n1 | 4.29
71 | Cc1nc2c(C)cccc2c2c1CCS2 | 0.813
72 | C[C@H]1CN=C2N(CCNC(=O)CCC3CCCCC3)[C@H](Cc3ccc(O)cc3)CN21 | 9.65
73 | CC1CCN(CC(=O)n2c3c(c4ccccc42)CCCC3)CC1.Cl | 0.546
74 | Cc1ccc(CNC(=O)c2csc3c2CCCCC3)cc1 | 2.19
75 | Clc1ccc(OCCCc2nc(-c3ccncc3)no2)c(Cl)c1 | -0.0206
76 | CCN1CCN(c2ccc(S(=O)(=O)N3CCCCC3)cc2NC(=O)Cc2c(F)cccc2Cl)CC1 | -8.09
77 | CC(C)c1csc(CN2CCC(CO)(Cc3ccccc3)CC2)n1 | -9.39
78 | Cc1nc(C)c(-c2ccc(SCC(=O)Nc3cccc(F)c3)nn2)s1 | 8.66
79 | CCCN(CCC)CCCNC(=O)C1CCC(CNS(=O)(=O)c2cccc3nsnc23)CC1 (stereo not shown) | -10.1
80 | C=CCn1cc(C(=O)OCC)c(=O)c2ccc(F)cc21 | 5.56
81 | O=C(C1CCCN(Cc2ccc(Cl)cc2)C1)N1CCCCC1.O=C(O)C(=O)O (stereo not shown) | -14.9
82 | COc1ccc(C(=O)NCC(=O)N2CC=C(c3ccccc3)CC2)cc1OC | -37.9
83 | O=C(CN1C2CCC1CC(O)(c1cccnc1)C2)Nc1ccc2c(c1)OCO2 (stereo not shown) | -53.1
84 | CCOC(=O)c1c(NC(=O)COC(=O)c2ccc([N+](=O)[O-])cc2)sc(C(=O)N(C)C)c1C | -8.65
85 | CC(=O)Nc1ccc(/C(C)=N/NC(=O)c2ccc(CN3CCOCC3)cc2)cc1 | 25.2
